The values that follow come from PubChem BioAssay (NCI).

Some test systems named below: NCI-H23 lung; NCI-H226 lung; NCI-H322M lung; HOP-62 NSCLC; NCI-H460 lung; HOP-92 NSCLC; NCI-H522 lung; A549/ATCC NSCLC; 786-0 renal; COLO 205 colon.
Holding throughout (test): NCI-60 one-dose screen, 48 h (100 = growth as untreated, 0 = no growth, -100 = all killed)
What all share (details): 10 µM unless noted

Compounds without any hit were thinned out: in the full panel of roughly 83,000, 20% have a hit.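 Compound tested at a single concentration for 48 hours in 96-well plates; a percent growth value below 10 was scored as active.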 Values without a mark were called inactive. Calls of active or inactive are those of the source.

Regarding `Cc1cc(=O)oc2cc(OCc3nn4c(Nc5nc6ccccc6s5)c(-c5ccccc5)nc4s3)ccc12`, the growth in the experiment on NCI-H23 lung is 83.3%; in the experiment on NCI-H226 lung it was 92.2%; in the experiment on NCI-H322M lung, 90.7%; in the experiment with HOP-62 NSCLC it was 90.2%; with NCI-H460 lung, 83.8%; in the experiment with HOP-92 NSCLC, 77.1%. Further, the growth in the experiment on NCI-H522 lung was 76.6%; in the experiment with A549/ATCC NSCLC it was 94.4%; in the experiment with 786-0 renal, 103%; in the experiment on COLO 205 colon it was 104%.
`O=C(Nc1ccccc1)Nc1ncnc2c1ncn2-c1ccc(Cl)cc1`: the growth was 88.5% in the experiment on NCI-H23 lung; 65% in the experiment on NCI-H226 lung; 79.3% in the experiment with NCI-H322M lung; 75.4% in the experiment with HOP-62 NSCLC; 46.3% in the experiment on NCI-H460 lung; 97.3% with HOP-92 NSCLC. In addition, the growth in the experiment on NCI-H522 lung was 85.4%; in the experiment with A549/ATCC NSCLC, 83.7%; with 786-0 renal, 46.9%; in the experiment with COLO 205 colon it was 86.8%.
In the case of `CC(C)(C)[Si](C)(C)OC1[C@@H](CNC(=O)NC(=O)NC(N)=O)O[C@@H](n2cnc3c(NC(=O)Nc4ccccc4)ncnc32)[C@H]1O[Si](C)(C)C(C)(C)C` (stereo not given in full), the growth is 75.4% in the experiment with NCI-H23 lung; 69.4% with NCI-H226 lung; 87.1% in the experiment with NCI-H322M lung; 71% in the experiment on HOP-62 NSCLC; 27.4% in the experiment on NCI-H460 lung; 92% with HOP-92 NSCLC. The growth with NCI-H522 lung is 43.3%; in the experiment on A549/ATCC NSCLC, 44.1%; with 786-0 renal, 90.9%; in the experiment on COLO 205 colon, 54.3%.
Consider `O=C1c2ccccc2-c2c1c1c(=O)[nH]c3ccccc3c1n2Cc1ccccc1`, for which the growth in the experiment with NCI-H23 lung is 63.1%; in the experiment on NCI-H226 lung it was 29.5%; with NCI-H322M lung, 58.4%; in the experiment with HOP-62 NSCLC it was 75.8%; in the experiment on NCI-H460 lung, 58.9%; in the experiment on HOP-92 NSCLC, 56.4%. Besides, the growth in the experiment with NCI-H522 lung is 35%; in the experiment with A549/ATCC NSCLC it was 44.9%; in the experiment with 786-0 renal, 39.7%; in the experiment on COLO 205 colon it was 73.8%.
For `NC(=O)c1c(NC(=O)c2ccc3ccccc3c2)sc2c1CCC(=O)C2`, the growth in the experiment with NCI-H23 lung was 35.4%; in the experiment with NCI-H226 lung, 91.8%; in the experiment with NCI-H322M lung it was 94.9%; with HOP-62 NSCLC, 99.9%; with NCI-H460 lung, 92.6%; with HOP-92 NSCLC, 83.6%. Also, the growth in the experiment on NCI-H522 lung was 10.5%; in the experiment on A549/ATCC NSCLC, 95.5%; with 786-0 renal, 99.6%; in the experiment on COLO 205 colon, 58.4%.
In the case of `Cn1ccnc1C(=O)/C=C/c1ccc(C(=O)Nc2ccc(Cl)cc2)cc1`, the growth with NCI-H23 lung is -18.7% (active); in the experiment on NCI-H226 lung it was 16.8%; with NCI-H322M lung it was 0.414% (active); with HOP-62 NSCLC, -4.38% (active); in the experiment with NCI-H460 lung, -28.7% (active); with HOP-92 NSCLC, 17%. For the same compound, the growth in the experiment on NCI-H522 lung was -5.14% (active); in the experiment on A549/ATCC NSCLC, 6.96% (active); in the experiment with 786-0 renal it was -78.8% (active); with COLO 205 colon, 1.1% (active).
Take `CC(C)c1ccc(Cc2cnc(NC(=O)c3cc(Br)cs3)s2)cc1`: the growth was 47.6% in the experiment on NCI-H23 lung; 24.5% in the experiment with NCI-H226 lung; 45.6% in the experiment with NCI-H322M lung; 35.8% in the experiment with HOP-62 NSCLC; 13.6% in the experiment with NCI-H460 lung; 35.7% in the experiment with HOP-92 NSCLC. Moreover, the growth in the experiment on NCI-H522 lung was -1.16% (active); in the experiment on A549/ATCC NSCLC it was 31.4%; with 786-0 renal it was 31.3%; with COLO 205 colon it was 15.4%.
For `CCOc1ccc(NC(=O)CSc2oc(-c3ccccc3)nc2S(=O)(=O)c2ccc(C)cc2)cc1`, the growth with NCI-H23 lung was 67.4%; in the experiment with NCI-H226 lung, -18.8% (active); in the experiment on NCI-H322M lung it was 61.1%; in the experiment on HOP-62 NSCLC it was 53.9%; with NCI-H460 lung, 35.9%; in the experiment on HOP-92 NSCLC it was 46.4%. Moreover, the growth is 83.8% with NCI-H522 lung, 41.1% with A549/ATCC NSCLC, 66.1% with 786-0 renal and 81.8% in the experiment with COLO 205 colon.
Consider `Cn1cc(-c2ccc3nc(-c4ccc(CC(=O)ONc5cc(C(C)(C)C)on5)cc4)cnc3c2)cn1`, for which the growth in the experiment on NCI-H23 lung was 43.7%; with NCI-H226 lung it was 43.2%; with NCI-H322M lung, 22.8%; in the experiment with HOP-62 NSCLC, 37.1%; in the experiment on NCI-H460 lung, 25.2%; in the experiment with HOP-92 NSCLC, 30.3%. Also, the growth in the experiment with NCI-H522 lung was 39.4%; in the experiment with A549/ATCC NSCLC it was 31.1%; with 786-0 renal it was 23.1%; in the experiment on COLO 205 colon it was 51.3%.
As to `Cc1nc2sc(C(=O)Nc3cccc4ccccc34)c(N)c2cc1C(O)c1ccccc1` (stereo not given), the growth with NCI-H23 lung was 7.51% (active); in the experiment on NCI-H226 lung, 46.1%; in the experiment on NCI-H322M lung it was 51.4%; in the experiment with HOP-62 NSCLC, 20.4%; in the experiment on NCI-H460 lung it was 0.274% (active); with HOP-92 NSCLC, 34%. Further, the growth with NCI-H522 lung is -25.3% (active); in the experiment on A549/ATCC NSCLC, 9.88% (active); with 786-0 renal, 16.1%; in the experiment on COLO 205 colon it was -58.2% (active).
Regarding `CCCCCN1C(=O)/C(=c2\sc3n(c2=O)C2C(NN=3)N(CC)C(=O)N2CC)c2ccccc21` (stereo not given), the growth with NCI-H23 lung was 12.1%; in the experiment on NCI-H226 lung it was 9.26% (active); in the experiment with NCI-H322M lung, 21.2%; in the experiment with HOP-62 NSCLC it was 9.45% (active); in the experiment on NCI-H460 lung it was -74.6% (active); in the experiment with HOP-92 NSCLC it was 3.79% (active). Also, the growth in the experiment on NCI-H522 lung was -28% (active); in the experiment on A549/ATCC NSCLC, -85% (active); in the experiment with 786-0 renal it was -61.6% (active); in the experiment with COLO 205 colon it was 0.959% (active).
For the compound `O=C(/C=C/c1cccc(Cl)c1)c1ccc(Nc2nc(Nc3ccc(F)cc3)nc(Nc3ccc(Cl)cc3)n2)cc1`, the growth was 97.9% in the experiment on NCI-H23 lung; 118% with NCI-H226 lung; 96.6% in the experiment on NCI-H322M lung; 91.9% in the experiment with HOP-62 NSCLC; 143% with NCI-H460 lung; 72.9% in the experiment with HOP-92 NSCLC. For the same compound, the growth is 102% in the experiment on NCI-H522 lung, 87.1% in the experiment with A549/ATCC NSCLC, 99.1% in the experiment on 786-0 renal and 108% with COLO 205 colon.
With `COc1ccc(CN2c3ccccc3Sc3ccccc32)cc1F`, the growth is 30.7% with NCI-H23 lung; 45.6% in the experiment with NCI-H226 lung; 43% with NCI-H322M lung; 20.4% in the experiment on HOP-62 NSCLC; 5.41% (active) in the experiment on NCI-H460 lung; 50.4% in the experiment with HOP-92 NSCLC. In addition, the growth in the experiment with NCI-H522 lung was 4.53% (active); in the experiment on A549/ATCC NSCLC, 21.9%; in the experiment with 786-0 renal, 22.5%; with COLO 205 colon it was -32.9% (active).
With `C[PH+](c1nc2ccccc2nc1[PH+](C)C(C)(C)C)C(C)(C)C.C[PH+](c1nc2ccccc2nc1[PH+](C)C(C)(C)C)C(C)(C)C.[Au+].[Cl-]` (stereo not given), the growth in the experiment on NCI-H23 lung is -90.2% (active); in the experiment on NCI-H226 lung it was -60.4% (active); in the experiment on NCI-H322M lung, -94% (active); in the experiment on HOP-62 NSCLC it was -94.3% (active); with NCI-H460 lung, -85.5% (active); in the experiment with HOP-92 NSCLC it was -81.5% (active). The growth with NCI-H522 lung is -88.7% (active); in the experiment with A549/ATCC NSCLC it was -73.8% (active); with 786-0 renal, -96.6% (active); in the experiment with COLO 205 colon it was -100% (active).
